Laboratory results: PubChem BioAssay (NCI)
This is part of a sample that, as a whole, favours compounds with a hit. Of some 79,000 tested, about 15% had one in any assay. Activity calls are given as the source filed them. Rule as the data show it: active = growth inhibition above about 70%; inactive = the rest.

Experiments:
[1] = NCI Yeast Anticancer Drug Screen. Data for the rad50 strain (AID 155);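 also: 0% = growth of vehicle-only cultures of the same strain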; conditions: S. cerevisiae rad50 strain growth inhibition; at 50.0 µM; stronger effect = higher value
Method in brief: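 Vehicle-treated cultures provide the reference for the growth inhibition reported for compound-exposed, repair-deficient yeast.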

[2] = NCI Yeast Anticancer Drug Screen. Data for the mec2-1 strain (AID 157); conditions: S. cerevisiae mec2-1 strain, at 50.0 µM, stronger effect = higher value
Method in brief: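 Growth inhibition is read against vehicle-treated controls after compound exposure of the mec2-1 yeast strain, which is defective in DNA damage repair or cell cycle control.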

[3] = NCI Yeast Anticancer Drug Screen. Data for the sgs1 mgt1 strain (AID 161);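 also: 0% = growth of cultures given vehicle only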; conditions: S. cerevisiae sgs1 mgt1 strain, at 50.0 µM, stronger effect = higher value
Method in brief: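 Compounds are added to genetically altered yeast, and growth is compared with cultures given vehicle alone to give percent inhibition.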

[4] = NCI Yeast Anticancer Drug Screen. Data for the cln2 rad14 strain (AID 165);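 also: 0% = growth equal to vehicle treated cultures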; conditions: S. cerevisiae cln2 rad14 strain, at 50.0 µM, stronger effect = higher value
Method in brief: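 Growth inhibition, relative to vehicle-treated controls, is the read-out. The test organism is a yeast strain with defined genetic alterations, cln2 rad14.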

[5] = NCI Yeast Anticancer Drug Screen. Data for the bub3 strain (AID 167); conditions: S. cerevisiae bub3 mutant strain, at 50.0 µM, stronger effect = higher value
Method in brief: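 Mutant yeast screening strain plus compound; vehicle-treated cultures serve as the 0% inhibition reference.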

[6] = NCI Yeast Anticancer Drug Screen. Data for the mlh1 rad18 strain (AID 175); conditions: S. cerevisiae mlh1 rad18 strain growth inhibition; at 50.0 µM; stronger effect = higher value
Method in brief: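 Cells of a genetically altered yeast strain, deficient in DNA damage repair, were treated with compound. Their growth was then compared with that of vehicle-treated cultures to give inhibition.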

Measured: growth inhibition

COC(=O)CCC1(CCC(=O)OC)CCCCCCC(CCC(=O)OC)(CCC(=O)OC)C(=O)C1=O
inactive: [1] -11.6% | [2] -0.5% | [3] -1.25% | [4] -2.45% | [5] 5.25% | [6] 19.8%

c1ccc(C2=C(c3ccccn3)N=c3ccccc3=c3ccccc3=N2)nc1
inactive: [1] 2.4% | [2] 14.2% | [3] -1.15% | [4] -48.6% | [5] 3.65% | [6] -8.9%

Cc1ccccc1/C=N/Nc1ccc([N+](=O)[O-])cc1[N+](=O)[O-]
inactive: [1] -2.45% | [2] 13.4% | [3] -1.75% | [4] -35.1% | [5] -25.1% | [6] -11.8%

O=C(O)c1cc(C2CC2)nc2ccc(Br)cc12
inactive: [1] 13.6% | [2] 1.7% | [3] 2.2% | [4] 6.55% | [5] -5.6% | [6] 19.8%
